Test results taken from PubChem BioAssay AID1851 (National Center for Advancing Translational Sciences (NCATS), 2009).
“And” between values parts separate entries of the source, which are not always exact repeats. Equal entries are not always repeated. Screen size: about 16,000 compounds; about 4,000 (25%) were called active. Another 26% or so got no clear call; they are omitted. The call rests on the fitted dose curve; in most records, active means well fitted curve in the direction sought with a large enough effect; inconclusive means small, poorly fitted or top-dose-only effect, or effect the other way; inactive means no such curve, though single readings can be large or run the other way. These entries were drawn from the full list. Square brackets hold non-standard residues; d marks the D form. Peptide text beside a SMILES is read from it.

Target: Cytochrome P450 2C9 (Homo sapiens) (UniProt P11712)
Sequence (P11712 whole entry, looked up): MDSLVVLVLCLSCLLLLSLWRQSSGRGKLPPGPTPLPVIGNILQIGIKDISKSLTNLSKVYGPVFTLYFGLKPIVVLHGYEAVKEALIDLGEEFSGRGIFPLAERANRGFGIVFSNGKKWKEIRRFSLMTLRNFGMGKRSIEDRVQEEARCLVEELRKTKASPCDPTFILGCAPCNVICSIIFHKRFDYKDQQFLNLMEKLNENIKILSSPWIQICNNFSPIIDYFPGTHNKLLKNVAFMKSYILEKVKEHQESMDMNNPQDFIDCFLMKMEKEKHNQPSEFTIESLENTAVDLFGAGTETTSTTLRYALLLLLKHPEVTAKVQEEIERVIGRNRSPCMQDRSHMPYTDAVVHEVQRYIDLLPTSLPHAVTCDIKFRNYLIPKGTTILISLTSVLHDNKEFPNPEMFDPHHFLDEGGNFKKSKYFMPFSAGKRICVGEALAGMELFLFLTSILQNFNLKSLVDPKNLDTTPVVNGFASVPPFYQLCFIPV
Test: Cytochrome panel assay with activity outcomes
Settings: recombinant CYP, pro-luciferin dealkylation, luminescence, p450-cyp2c9; series mostly up to 57.1 µM
On the % scale 0 is the no-effect control and ±100 the full control effect.

AC50, active:
CCSc1nnc(NC(=O)CSc2nc3c(cc2C#N)CCCC3)s1 2.51 µM
Cc1nn(-c2ccccc2)c(C)c1/C=N/NC(=O)c1cc(-c2ccc(Cl)s2)[nH]n1 7.94 µM
Cn1ccnc1SCC(=O)Nc1sccc1C#N 8.91 µM
O=C(Oc1ccccc1)N1CCC2(CC1)CN(c1ccncc1)C2 3.16 µM
Cc1cccc(NC(NC(=O)c2cccnc2)C(Cl)(Cl)Cl)c1 (configuration not stated) 2.24 µM
COC(=O)C1=C(C)NC(C)=C(C(=O)OCCSc2ccccc2)[C@@H]1C 3.16 µM
Cn1cccc1C(=O)N1CCC2(CCCN(Cc3ccncc3)C2)CC1 1.58 µM
COc1ccc(CNC(=O)c2csc(Cc3ccc(OC)cc3)n2)cc1 10 µM
Cc1onc(-c2c(Cl)cccc2Cl)c1C(=O)Nc1ccc2c(c1)OCO2 1.41 µM
CCOC(=O)c1cccc(NC(=O)COc2ccc([N+](=O)[O-])cc2)c1 14.1 µM
O=C1CN(C(=O)c2ccc(Br)o2)C(c2ccc(F)cc2)c2cc(Cl)ccc2N1 (configuration not stated) 6.31 µM
CCOC(=O)C1C(=O)C=C(c2ccc(C)cc2)CC1c1ccco1 (configuration not stated) 3.16 µM
CCOC(=O)c1cnc(-c2ccccc2)nc1Oc1cccc(Cl)c1 11.2 µM
O=S(=O)(c1ccccc1)c1cnc(-c2cccnc2)nc1-c1ccc(Cl)cc1Cl 10 µM
CCCC(=O)Nc1c2c(nn1-c1ccc(C)cc1C)CSC2 14.1 µM
O=[N+]([O-])c1cc(F)c(N2CCOCC2)cc1N1CCCCC1 7.08 µM
COC(=O)C(NC(=O)c1ccc(F)cc1)(Nc1ncc(S(=O)(=O)c2ccc([N+](=O)[O-])cc2)s1)C(F)(F)F (configuration not stated) 3.55 µM
COn1c(SCc2ccc(C)cc2C)nc2ccccc2c1=O 0.282 µM
CC(C)CN(Cc1c(O)ccc2c3c(c(=O)oc12)CCC3)CC(C)C 28.2 µM
COC(=O)[C@@]1(Cc2ccc(F)cc2)[C@H]2c3cc(C(=O)N(C)C)n(Cc4ccc(C)o4)c3C[C@H]2CN1C(=O)c1ccccc1 10 µM
Cc1ccc(-c2cc(-c3nnc(SCC(=O)NC(C)C(C)C)n3N)c3ccccc3n2)cc1 (configuration not stated) 1.12 µM
Cc1sc(NC(=O)c2ccco2)c(C(c2ccncc2)N2CCOCC2)c1C (configuration not stated) 2.24 µM
COc1ccc(C(C)(C)C)cc1NC(=O)c1cncc(Br)c1 20 µM
O=S(=O)(NCc1cn2ccsc2n1)c1ccc(Oc2ccccc2)cc1 7.08 µM
C=Cc1c(C)c2cc3nc(cc4[nH]c(cc5nc(cc1[nH]2)C(C)=C5CCC(=O)O)c(CCC(=O)OC)c4C)[C@@]1(C)C3=CC=C(C(=O)OC)[C@H]1C(=O)OC (tested in a mixture with another compound) 1.26 µM
CC(C)=C1C(=O)C(c2ccccc2)=C2CN3C(=O)N(CCc4ccccc4)C(=O)[C@]3(Cc3ccccc3)[C@H]21 10 µM
CCOC(=O)C1=C(C)NC(C)=C(C(=O)OC)[C@@H]1c1cccc([N+](=O)[O-])c1 0.316 µM
COc1ccc(CCC(C)Nc2cccc(F)c2)cc1 (configuration not stated) 12.6 µM
CCCCOc1ccc(C(=O)NCc2ccco2)cc1 10 µM
Cc1cc(C)cc(OCC(=O)NNC(=O)c2cc(C)[nH]n2)c1 28.2 µM
CCCNC(=S)Nc1ccc(Br)cc1 14.1 µM
NCCSc1nc2ccccc2s1 1.58 µM
O=c1c2ccc(Cl)cc2nc(-c2cccc(C(F)(F)F)c2)n1O 5.01 µM
c1ccc2c(c1)oc1c(NCCCn3ccnc3)ncnc12 0.447 µM
COc1ccc(Cc2ccccc2C(=O)O)c2ccccc12 3.98 µM
Cc1nc(SCc2cccc(Oc3ccccc3)c2)n[nH]1 15.8 µM
CCCSc1nc(SCC(=O)NCc2ccccc2)c2c3c(sc2n1)COC(C)(CC)C3 (configuration not stated) 3.98 µM

AC50, inactive:
O=C(c1ccco1)N1CCC[C@@]2(CCN(c3ccccc3)C2)C1
COc1ccc(-n2c(=O)c(C)nc3cnc(N4CCNCC4)nc32)cc1
Cc1ccc(S(=O)(=O)NC(CC(C)C)C(=O)Oc2ccc3c4c(c(=O)oc3c2)CCC4)cc1 (configuration not stated)
Cc1cc2c(s1)CCCCC(=O)N2
O=C(NC1CCCCC1)C(c1ccccc1)N1CCOCC1 (configuration not stated)
O=C(CCS(=O)(=O)c1cccc2nsnc12)NC1CCCCC1
COc1cc(N)c(Cl)cc1C(=O)OCCCN1CCCCC1
Cc1ccc(OCC(=O)NNC(=O)CCc2ccccc2)cc1
O=C1CCCCC(=O)c2ccccc2N1
CC(C)C(NC(=O)C1CCCCC1)C(=O)NCc1ccccn1 (configuration not stated)
COc1ccc2c(c1OC)C(=O)N(C(C)C(=O)O)C2=O (configuration not stated)
CN1CCN(c2ncc3ncc(=O)n(C[C@H]4CCCO4)c3n2)CC1
CSCC[C@H](C=O)NC(=O)[C@H](CC(C)C)NC(=O)[C@H](CC(C)C)NC(C)=O (Ac-Leu-Leu-[dM]-aldehyde)
CCOc1ccc(NC(=O)N2CCC(c3ccc(C)cc3)C2)cc1 (configuration not stated)
CC(=O)NNC(=O)CCC(=O)Nc1ccccc1
COc1cccc(Cn2c(=O)c(-c3ccc(Cl)cc3)nc3cnc(N4CCN(C)CC4)nc32)c1
C/C(=N\NC(=O)c1ccc(Cl)cc1)c1cccc(NC(=O)C(C)C)c1
N[C@@]1(C(=O)O)CN[C@H](C(=O)O)C1
C[C@H]1[C@@H](O)[C@@H](C)\C=C/C=C\C=C/C=C\C=C/C=C\C=C/[C@@H](O[C@H]2O[C@@H](C)[C@@H](O)[C@@H](N)[C@@H]2O)C[C@@H]2O[C@](O)(C[C@@H](O)C[C@@H](O)[C@@H](O)CC[C@@H](O)C[C@@H](O)CC(=O)O[C@H]1C)C[C@@H](O)[C@H]2C(=O)O (stereo in doubt)
O=[N+]([O-])c1cccc(-c2nc(-c3ccccc3)c(-c3cccs3)[nH]2)c1
Cc1noc(C)c1C(=O)N1CCC[C@@]2(CCN(C(=O)NC(C)C)C2)C1
CC(C)(C)S(=O)(=O)c1cnc2c(-c3ccc(F)cc3)cnn2c1N
CCC/C=C(\CCC)C(NS(=O)(=O)c1ccc(C(F)(F)F)cc1)c1ccc(-c2ccccc2)cc1 (configuration not stated)
COc1cccc(OC)c1OCCNC[C@@H]1COc2ccccc2O1
Cc1nc2ncnn2c(C)c1CCC(=O)NCc1ccco1
COc1ccc(NC(=O)N2CC3(CCN(C(=O)c4ccco4)CC3)C2)cc1
Cc1cccnc1NC(=O)C12CCC(C)(C(=O)O1)C2(C)C (configuration not stated)
CCC(C)NC(=O)Cn1cnc2sc(C)cc2c1=O (configuration not stated)
CC(C)CN(C)c1nc(N)c(C(=O)N=C(N)N)nc1Cl
Cc1ccccc1NC(=O)OCc1cn(-c2ccc(Cl)cc2)nn1
O=C(NCCN1CCOCC1)c1ccc2ccccc2c1
Nc1nc2c(ncn2COC(CO)CO)c(=O)[nH]1
CCn1c(=O)[nH]c2ccccc21

activity, negative = inhibition, inactive:
CC(C)(SCc1ccccc1)[C@H](N)C(=O)O -5.67% [at 11.4 µM]
CC(C)(C)NCC[C@@H](O)c1cc(C(F)(F)F)nc2c(C(F)(F)F)cccc12 3.88% [at 11.4 µM]
CC(=O)NCCNc1ccnc(-c2ccccc2C)n1 7.25% [at 2.29 µM]
CNc1nc(-c2cccc(NS(C)(=O)=O)c2)nc2ccccc12 27.5% [at 2.29 µM]
Nc1ccc(S(=O)(=O)NCc2nccs2)cc1 -21.4% [at 11.4 µM]
C[C@]1(OC(=O)/C=C\c2ccccc2)C[C@@H](O)[C@@]2(O)C=CO[C@@H](O[C@H]3O[C@@H](CO)[C@@H](O)[C@@H](O)[C@@H]3O)[C@H]21 -8.73% [at 25.6 µM]
c1ccc2c(CN3CCN(Cc4c[nH]c5ccccc45)CC3)c[nH]c2c1 -0.0395% [at 11.4 µM]
CN(C)c1ccc(N=Nc2cccc3ccoc23)cc1 18.2% [at 11.4 µM]
CN(C)CCNc1ccccn1 3.16% [at 11.4 µM]
c1ccc(CCc2cccnc2)nc1 -6.59% [at 11.4 µM]
CCOC(=O)N/N=C1/C[C@@H](O)[C@@H](O)[C@@H]2[C@@H]3C(=O)N(C4CCCCC4)C(=O)[C@H]3CC[C@H]12 -8.52% [at 11.4 µM]
COc1cccc(-c2ccc3ncnc(NC4CC4)c3c2)c1 -17.4% [at 2.29 µM]
OCCNc1ncnc2c1ncn2[C@@H]1O[C@@H](CO)[C@H](O)[C@@H]1O 8.16% [at 11.4 µM]
CO[C@H]1COC(=O)C/C=C\[C@H](C)[C@@H](NS(=O)(=O)c2ccc(C)cc2)COC(=O)C/C=C\[C@@H]1C -17.2% [at 11.4 µM] and -4.44% [at 11.4 µM]
S=C1SCN(C2CCCCCCCCCCC2)CN1C1CCCCCCCCCCC1 -14.2% [at 11.4 µM]
O=c1c2ccccc2sc2c(CO)ccc(NCCN3CCCCC3)c12 17.3% [at 11.4 µM]
CC(C)(CC(=O)Nc1ccccc1)C(=O)O 4.33% [at 11.4 µM]
Cc1ccc(S(=O)(=O)N[C@H]2COC(=O)CC=C[C@@H](C)[C@H]3C=C[C@H](O)[C@@H](COC(=O)CC=C[C@H]2C)O3)cc1 -13.5% [at 11.4 µM] and 14.3% [at 11.4 µM]
C[N+](C)(C)/N=C\c1ccc(O)c(O)c1 -5.12% [at 11.4 µM]
Fc1ccc(Nc2ncncc2-c2ccoc2)cc1 -24.6% [at 2.29 µM]
CN(C)c1ccc(-c2ccc3ncnc(NC4CC4)c3c2)cc1 4.64% [at 2.29 µM]
CCN1C(=O)[C@H]2[C@H]3[C@H](O)[C@H](O)C/C(=N/NC(=O)OCc4ccccc4)[C@@H]3CC[C@@H]2C1=O -4.03% [at 11.4 µM]
